PubChem BioAssay AID1259343 (VanderVen Lab, College of Veterinary Medicine, Cornell …, 2017)
In all, about 6,200 compounds went through this assay and about 2,900 (47%) were called active. So high a share suggests a set chosen from earlier hits. Some of the results follow. A number with no mark means an inactive call. No stated cut-off is given here; in the data, active means inhibition above about 50%; inactive means the rest.

Assay: Mycobacterium tuberculosis growth inhibition, primary screen (AID 1259343)
Details: inhibition: at 10 µM, stronger effect = higher value; outcome: 10 uM

SMILES | inhibition
CCNCC#CCOc1ccc(C)c(C)c1 | -6.66%
Oc1ccc(N2CCN(Cc3nc(-c4ccc(C(F)(F)F)cc4)no3)CC2)cc1 | 72.1% (active)
CCNC(=O)CSc1nnc(-c2ccc(C)cc2)o1 | 93.8% (active)
Cc1cccc(CO[C@]2(C(=O)NCC3CCCO3)CC(OCc3ccc(F)cc3)[C@H](O)[C@H](O)C2)c1 (stereo not given in full) | -13%
O=C(CC1CCCC1)N1CC=C(c2ccc(O)cc2)CC1 | 41%
O=C(Nc1ccc(-c2ccco2)cc1)C1CCCN(Cc2coc3ccccc3c2=O)C1 (stereo not given) | 31.3%
Cc1ccc(Cl)cc1N1CCN(Cc2nc(C3CC3)no2)CC1 | -5.02%
Cc1cc(NC(=O)c2cccs2)n(-c2nc(C)c(C)c(=O)[nH]2)n1 | 98.8% (active)
Cc1cc(NC(=O)C(C)C)n(-c2nc3c(c(=O)[nH]2)CCC3)n1 | 101% (active)
c1ccc2c(c1)CCN(c1ncnc3c1oc1ccccc13)C2 | 19.2%
CCc1ccc(CNC(=O)c2cc(C)sc2C)s1 | 54.8% (active)
Cc1cc(C(=O)N2CC=C(c3ccc(O)cc3)CC2)c(C)o1 | 15.5%
COc1ccc(OCc2nc(C(=O)N3CCC3c3ccc(F)cc3)co2)cc1 (stereo not given) | 28.5%
COc1cccc(COc2coc(CN3CCCN(S(=O)(=O)c4ccc(OC(F)(F)F)cc4)CC3)cc2=O)c1 | 10.6%
CCC(=O)c1ccc(-c2ccc(Br)cc2F)cc1 | 29%
COc1ccc(NC(=O)C2Cc3ccc(C)cc3S2)cc1 (stereo not given) | 21.4%
O=C(CCc1nnc(Cc2ccc(-c3ccccc3)cc2)o1)NC1CCc2ccccc21 (stereo not given) | 62% (active)
CCCCCCCCCCCCC[N+](C)(C)Cc1ccccc1 | 70.2% (active)
Cc1ccc(NC(=O)CCC2CCCO2)cc1Cl (stereo not given) | 96.2% (active)
Cc1cc(C(=O)N2CCC(N3CCCC(C(=O)N4CCOCC4)C3)CC2)no1 (stereo not given) | -0.96%
c1csc(-c2noc(CN3CCCN(c4nc5ccccc5s4)CC3)n2)c1 | 91.6% (active)
Fc1cccc(CN2CCN(Cc3ccc(-c4ccccc4)nc3)CC2)c1 | 27.7%
COc1ccc(-c2cc3nc(C)cc(NC(C)c4ccccc4)n3n2)cc1OC (stereo not given) | 26.1%
Nc1ccc2oc(-c3cncc(Br)c3)nc2c1 | 7.61%
COc1ccc(Cc2n[nH]c(=S)o2)cc1 | 101% (active)

SMILES | inhibition
O=C(CCSc1ccc(C(F)(F)F)cn1)Nc1c(Cl)cccc1Cl | 20.9%
CCC(C)Nc1nc(-c2ccc(Cl)cc2)cs1 (stereo not given) | -10.8%
Cc1cn2c3c(=O)n(CC(=O)C(C)(C)C)c(=O)n(C)c3nc2n1C1CCCC1 | -30.1%
COc1ccc(OCCN2C(=O)CN(/C=C/c3ccccc3)C2=O)cc1 | -5.21%
CN(CCOc1ccccc1)C(=O)c1cc(COc2c(F)cccc2F)on1 | 84.2% (active)
c1ccc(Cc2nnc3sc(-c4ccco4)nn23)cc1 | 21.3%
Cc1cc(=O)[nH]c(-n2nc(C)cc2NC(=O)C2CCCCC2)n1 | 101% (active)
COC(=O)Cc1ccc(C(=O)CCl)s1 | 92.5% (active)
CCCCCCNC(N)=S | 72.8% (active)
Cc1cc(OCC(O)CN(Cc2ccccc2)C(C)(C)C)ccc1[N+](=O)[O-] (stereo not given) | 0.53%
Cc1nnc(SCc2cccc3ccccc23)[nH]c1=O | 88.9% (active)
COc1ccc(-c2nc(Nc3ccc(Cl)nc3)sc2C)cc1 | 25.9%
C=CC[C@@H]1CC=C[C@@H](C)N1C(=O)c1cc(COc2ccc3sc(C)nc3c2)on1 | -45.8%
Clc1cc(Br)ccc1Oc1ncnc2sccc12 | 70.4% (active)
CCc1cc(=O)[nH]c(-n2nc(C)cc2NC(=O)C(c2ccccc2)c2ccccc2)n1 | 100% (active)
COC(=O)c1ccc(CN(Cc2ccco2)Cc2ccc(C)s2)o1 | 73.9% (active)
O=C(Oc1ccc2ccccc2c1)c1cccs1 | 86.7% (active)
Fc1ccccc1COc1ccccc1CNc1nn[nH]n1 | 57.1% (active)
Fc1ccccc1CN1CCCC2(CCN(C3CCN(CCc4ccccc4)CC3)C2)C1 (stereo not given) | 13.5%
CC(C)(C)c1cc2nc(C(=O)O)cc(-c3cccc(F)c3)n2n1 | 64.4% (active)
S=C(NCC1COc2ccccc2O1)NC1CC2CCC1C2 (stereo not given) | -18.9%
CSc1nc(NCC(C)C)c2cnn(CCNC(=O)CC(C)C)c2n1 | -2.36%
CC(C)Cc1csc2nc(Cc3cccs3)[nH]c(=O)c12 | 42%
COc1cccc(-c2ccc(NC(=O)C3CCCN(Cc4cnc(N(C)C)s4)C3)cc2)c1 (stereo not given) | 48.7%
COC(=O)C(Cc1ccc(OCCn2c(=O)sc3cc(C(=O)c4ccccc4)ccc32)cc1)C(=O)OC | 51.7% (active)

SMILES | inhibition
Cc1cc(=O)[nH]c(-n2nc(-c3cccs3)cc2NC(=O)c2cccs2)n1 | 98.9% (active)
O=[N+]([O-])c1cc(NS(=O)(=O)c2cc(Cl)cc(Cl)c2)ccc1Cl | 21.6%
Cc1ccccc1CSc1nc2c(c(=O)n1C)SCC2 | 45.6%
Fc1ccccc1-c1nnn(Cc2ccc3c(c2)OCO3)n1 | 48.7%
O=C(NC1CCCC1)c1ccccc1NS(=O)(=O)c1ccc(F)c(F)c1F | 18.7%
Cc1csc(Nc2ccc(Cl)cc2)[n+]1-c1ccc(Cl)cc1 | 16%
CCCc1cc(=O)[nH]c(-n2nc(C)cc2NC(=O)c2cc(OC)c(OC)c(OC)c2)n1 | 100% (active)
C=CCNC(=S)NN=Cc1ccc2c(c1)OCCO2 | 23.3%
O=c1c(Br)cccc(Br)c1O | 99.7% (active)
Oc1ccc(CC2COCC(Cc3ccc(O)cc3)C2)cc1 (stereo not given) | 62.4% (active)
Cc1ccc(NC2=CC(=O)c3sc(C)nc3C2=O)cc1 | 99.8% (active)
O=C(Cc1cc(-c2cc3ccccc3o2)on1)NCc1cccs1 | 28.1%
O=S(=O)(Nc1ccc(F)cc1F)c1ccc(Cl)cc1F | -21.9%
CN(Cc1csc(-c2ccccc2)n1)Cc1nc(Cc2cccc(F)c2)no1 | 90.6% (active)
O=C1CCCc2c1[nH]c1ccc(-c3ccccc3CO)cc21 | 90.3% (active)
CNc1cc(C(=O)NS(=O)(=O)c2ccccc2)cc(Cl)n1 | 55.1% (active)
Cc1cccc(CC(=O)N(C)CC2Cc3ccccc3O2)c1 (stereo not given) | 21%
O=S(=O)(c1ccc(Cl)s1)N1CCCc2cccc(O)c21 | 43.4%
COc1ccccc1C=NNC(=O)c1cc(C23CC4CC(CC(C4)C2)C3)[nH]n1 | 99.6% (active)
Cc1nc(-n2nc(C3CC3)cc2NC(=O)c2cccc(F)c2)[nH]c(=O)c1C | 100% (active)
CCCCc1oc2ccccc2c1C1NC(=O)c2ccccc2N1 (stereo not given) | 10.5%
Cc1nc(Cc2noc(CC3CC4CCC3C4)n2)no1 (stereo not given) | 66.8% (active)
CCN1CCc2c(sc(NC(=O)c3ccc(C(C)=O)cc3)c2-c2nc3ccccc3s2)C1 | 5.96%
CC(=O)C1=C(O)CC(c2ccccc2)SC1=Nc1ccccc1 (stereo not given) | 57.6% (active)
O=c1c2sccc2nc(SCCc2ccccn2)n1-c1ccccc1 | 12.8%

SMILES | inhibition
O=S(=O)(Nc1ccc(Br)cc1)c1ccc(Cl)s1 | 95.3% (active)
Cc1ccc(CSc2nc(CC(=O)NCc3ccco3)cs2)cc1 | 90.2% (active)
CCN=c1scc(-c2ccc(C)c(C)c2)n1N=Cc1ccc2c(c1)OCCO2 | 70.5% (active)
CCOC(=O)C1=C(O)CSC1=Nc1ccc(Cl)cc1 | 16.2%
CCN=c1scc(C)n1N=Cc1ccc(Br)cc1 | 10.9%
CN(C)C(=O)CSc1ncnc2sc3c(c12)CCCC3 | 85.3% (active)
Ic1ccc(OCCN2CCc3ccccc3C2)cc1 | 46.5%
Cc1ccc(CC2CCCN(c3cn[nH]c(=O)c3Cl)C2)cc1 (stereo not given) | 41.4%
O=C1NC(C2=Cc3cc(Cl)ccc3OC2)Nc2ccccc21 (stereo not given) | 0.99%
NC(Cc1ccc(C(F)(F)F)cc1)c1csc(Nc2ccccn2)n1 (stereo not given) | 47%
COc1cc(C(=O)Nc2cc(C3CC3)nn2-c2nc(C)cc(=O)[nH]2)cc(OC)c1OC | 101% (active)
CN(CC1COc2ccccc2O1)C(=O)NCCc1ccsc1 (stereo not given) | -41.3%
Clc1ccc(NN=C2CCN(Cc3ccccc3)CC2)cc1 | 94.7% (active)
O=C(Nc1nnc(C2=COCCO2)o1)c1cc(Cl)cc(Cl)c1 | 93.4% (active)
O=C(NCCCc1ccccc1)c1cc(=O)c(OCc2ccc(F)cc2)co1 | 99.9% (active)
O=C(Nc1ccc(-n2cccc2)cc1)C1=CN2CCN(Cc3cscn3)C(=O)N=C2O1 | 4.33%
COC(=O)c1ccc(CN(Cc2ccc(C)o2)C2CC2)o1 | 66.2% (active)
Cc1csc(Sc2ccc(NC(=O)c3cnn(C)c3C)cc2)n1 | 16.3%
O=C(O)c1cc(-c2ccccc2F)nc2cc(-c3ccc(Cl)cc3)nn12 | 88.1% (active)
Nc1ccc(-n2cccc2C(=O)O)cc1 | 93.6% (active)
CCn1c(=S)[nH]c2sc3c(c2c1=O)CCCC3 | 38.1%
CCOc1cc2c(cc1CNc1ccc(C#N)cn1)OC(C)C2 (stereo not given) | 19.6%
CC(NC(=O)NCCc1ccc(F)cc1)c1ccccc1Br (stereo not given) | 31.6%
Cc1cccc(-c2ccc(NC(=O)C3CCN(C(=O)c4cscn4)CC3)cc2)c1 | 93% (active)
Cc1cc(C2=NNC(=NCc3ccc4c(c3)OCO4)SC2)c(C)n1Cc1ccco1 | -5.02%
